# In publication PMC7862700, “An all-to-all approach to the identification of sequence-specific readers for epigenetic DNA modifications on cytosine”:
# Columns and labels:
# Assay in all cases: DAPPL (digital affinity profiling via proximity ligation, sequencing); 10 mM Tris-HCl pH 7.5, 50 mM NaCl, 1 mM DTT, 4% glycerol, room temperature, 30 min; GST-TFs on glutathione beads, 16-mer random dsDNA library, 0.1% formaldehyde crosslink after washing; high values mean tight binding
# Conditions in all cases: protein: recombinant; tags: N-terminal GST; dsDNA, one strand shown
# FLI1 = biological target: T1, FLI1 (Homo sapiens, UniProt Q01543 1-452)
# T1 sequence: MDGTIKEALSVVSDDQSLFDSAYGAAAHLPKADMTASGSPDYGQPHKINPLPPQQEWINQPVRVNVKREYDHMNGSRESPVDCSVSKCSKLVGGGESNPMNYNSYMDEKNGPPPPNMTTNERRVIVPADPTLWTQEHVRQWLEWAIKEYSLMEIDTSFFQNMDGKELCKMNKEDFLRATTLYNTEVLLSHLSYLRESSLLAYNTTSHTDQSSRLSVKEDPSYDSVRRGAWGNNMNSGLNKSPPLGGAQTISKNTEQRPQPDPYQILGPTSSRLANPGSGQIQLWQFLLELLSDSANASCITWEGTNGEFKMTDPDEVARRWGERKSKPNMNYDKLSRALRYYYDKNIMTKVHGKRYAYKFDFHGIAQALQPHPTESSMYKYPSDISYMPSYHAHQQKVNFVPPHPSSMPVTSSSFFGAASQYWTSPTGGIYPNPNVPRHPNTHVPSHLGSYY
# Outline: (§1)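 Sequencing on an Illumina NextSeq500 followed washing, crosslinking with 0.1% formaldehyde, proximity ligation (BsaI/T4 ligase, 1 h, 37 °C) and PCR amplification of pools that had been incubated for 30 min at room temperature with 200 nmole of a random double-stranded 16-mer DNA library in Tris/NaCl/DTT/glycerol buffer. Each pool held DNA-barcoded human transcription factors, expressed in yeast as GST fusions and captured on glutathione beads, plus a tag-only sample. Binding signal is a hexamer's read frequency for a factor divided by its frequency in the tag-only sample.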
# ELK1 = biological target: T2, ELK1 (Homo sapiens, UniProt P19419 1-428)
# T2 sequence: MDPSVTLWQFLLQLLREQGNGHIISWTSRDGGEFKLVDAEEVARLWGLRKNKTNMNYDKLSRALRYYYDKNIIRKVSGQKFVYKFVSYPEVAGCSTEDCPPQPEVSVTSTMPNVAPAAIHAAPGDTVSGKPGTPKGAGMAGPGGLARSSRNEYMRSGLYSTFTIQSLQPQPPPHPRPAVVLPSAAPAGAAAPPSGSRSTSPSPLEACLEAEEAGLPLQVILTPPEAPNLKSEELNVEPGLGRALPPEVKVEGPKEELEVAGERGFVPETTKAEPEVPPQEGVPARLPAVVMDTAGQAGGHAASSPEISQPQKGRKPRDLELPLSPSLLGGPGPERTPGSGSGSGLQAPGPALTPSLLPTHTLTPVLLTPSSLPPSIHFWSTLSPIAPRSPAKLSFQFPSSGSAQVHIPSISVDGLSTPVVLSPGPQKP
# Outline: as §1
# GABPA = biological target: T3, GABPA (Homo sapiens, UniProt Q06546 1-454)
# T3 sequence: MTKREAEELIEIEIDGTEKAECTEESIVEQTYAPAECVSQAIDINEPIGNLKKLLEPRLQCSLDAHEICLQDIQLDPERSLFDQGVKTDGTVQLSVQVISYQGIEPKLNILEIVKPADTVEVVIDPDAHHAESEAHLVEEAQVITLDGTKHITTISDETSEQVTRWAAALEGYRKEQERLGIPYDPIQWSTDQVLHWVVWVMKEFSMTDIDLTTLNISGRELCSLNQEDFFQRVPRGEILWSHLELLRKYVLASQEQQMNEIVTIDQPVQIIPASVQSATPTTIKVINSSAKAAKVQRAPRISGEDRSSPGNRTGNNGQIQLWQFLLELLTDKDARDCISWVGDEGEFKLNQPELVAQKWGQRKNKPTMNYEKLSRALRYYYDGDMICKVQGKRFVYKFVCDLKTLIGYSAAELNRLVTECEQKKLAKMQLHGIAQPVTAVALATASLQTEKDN
# Outline: as §1
# ELF1 = ELF1 (Homo sapiens, UniProt P32519 1-619)
# Outline: as §1
# SPI1 = SPI1 (Homo sapiens, UniProt P17947 1-270)
# Outline: as §1
# SPIB = SPIB (Homo sapiens, UniProt Q01892 1-262)
# Outline: as §1
# ELK3 = biological target: T4, ELK3 (Homo sapiens, UniProt P41970 1-407)
# T4 sequence: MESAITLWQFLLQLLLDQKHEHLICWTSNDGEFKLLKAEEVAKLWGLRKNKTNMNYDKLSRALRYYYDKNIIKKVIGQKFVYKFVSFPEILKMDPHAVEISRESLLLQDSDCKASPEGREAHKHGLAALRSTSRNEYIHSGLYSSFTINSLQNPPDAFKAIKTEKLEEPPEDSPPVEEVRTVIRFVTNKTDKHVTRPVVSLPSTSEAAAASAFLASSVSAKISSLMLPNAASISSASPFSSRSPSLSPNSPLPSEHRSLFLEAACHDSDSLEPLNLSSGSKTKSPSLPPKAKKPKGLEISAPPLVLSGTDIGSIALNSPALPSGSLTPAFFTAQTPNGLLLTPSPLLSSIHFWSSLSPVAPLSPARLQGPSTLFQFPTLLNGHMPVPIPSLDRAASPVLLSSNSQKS
# Outline: as §1
# FEV = biological target: T5, FEV (Homo sapiens, UniProt Q99581 1-238)
# T5 sequence: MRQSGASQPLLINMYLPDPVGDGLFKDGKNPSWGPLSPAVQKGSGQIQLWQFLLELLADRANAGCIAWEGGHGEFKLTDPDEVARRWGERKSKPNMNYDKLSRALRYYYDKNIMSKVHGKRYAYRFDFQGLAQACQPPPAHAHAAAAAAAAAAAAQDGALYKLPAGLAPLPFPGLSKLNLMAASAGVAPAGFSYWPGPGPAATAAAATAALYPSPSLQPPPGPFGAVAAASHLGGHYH
# Outline: as §1
# ETV5 = ETV5 (Homo sapiens, UniProt P41161 1-510)
# Outline: as §1
# ELF4 = ELF4 (Homo sapiens, UniProt Q99607 1-663)
# Outline: as §1
# ETV1 = ETV1 (Homo sapiens, UniProt P50549 1-477)
# Outline: as §1
# ERF = biological target: T6, ERF (Homo sapiens, UniProt P50548 1-548)
# T6 sequence: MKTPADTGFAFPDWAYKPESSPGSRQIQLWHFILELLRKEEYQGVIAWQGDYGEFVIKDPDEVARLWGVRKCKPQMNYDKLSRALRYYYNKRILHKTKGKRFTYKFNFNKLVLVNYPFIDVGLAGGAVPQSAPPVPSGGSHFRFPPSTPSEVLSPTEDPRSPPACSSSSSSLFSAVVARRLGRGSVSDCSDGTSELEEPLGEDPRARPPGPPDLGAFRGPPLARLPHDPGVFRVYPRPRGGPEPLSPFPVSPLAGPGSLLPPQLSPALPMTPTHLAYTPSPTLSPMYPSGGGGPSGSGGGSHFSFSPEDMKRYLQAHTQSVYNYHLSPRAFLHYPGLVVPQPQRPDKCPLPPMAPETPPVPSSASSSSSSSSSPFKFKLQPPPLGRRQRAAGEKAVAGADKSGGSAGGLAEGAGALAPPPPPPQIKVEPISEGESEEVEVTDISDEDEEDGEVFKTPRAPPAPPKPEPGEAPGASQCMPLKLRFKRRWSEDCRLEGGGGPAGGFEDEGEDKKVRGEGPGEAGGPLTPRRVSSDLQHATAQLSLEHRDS
# Outline: as §1
# ETV3L = biological target: T7, ETV3L (Homo sapiens, UniProt Q6ZN32 1-361)
# T7 sequence: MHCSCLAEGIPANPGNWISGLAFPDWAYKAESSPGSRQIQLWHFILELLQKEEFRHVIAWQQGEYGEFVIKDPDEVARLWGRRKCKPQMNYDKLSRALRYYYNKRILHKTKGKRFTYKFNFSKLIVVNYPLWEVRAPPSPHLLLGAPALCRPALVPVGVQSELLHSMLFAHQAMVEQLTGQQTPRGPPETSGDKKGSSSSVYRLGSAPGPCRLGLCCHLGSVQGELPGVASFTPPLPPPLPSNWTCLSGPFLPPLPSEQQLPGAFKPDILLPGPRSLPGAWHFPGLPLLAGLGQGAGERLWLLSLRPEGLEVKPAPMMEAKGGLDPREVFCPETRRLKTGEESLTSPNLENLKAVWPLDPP
# Outline: as §1
# ETS2 = biological target: T8, ETS2 (Homo sapiens, UniProt P15036 1-469)
# T8 sequence: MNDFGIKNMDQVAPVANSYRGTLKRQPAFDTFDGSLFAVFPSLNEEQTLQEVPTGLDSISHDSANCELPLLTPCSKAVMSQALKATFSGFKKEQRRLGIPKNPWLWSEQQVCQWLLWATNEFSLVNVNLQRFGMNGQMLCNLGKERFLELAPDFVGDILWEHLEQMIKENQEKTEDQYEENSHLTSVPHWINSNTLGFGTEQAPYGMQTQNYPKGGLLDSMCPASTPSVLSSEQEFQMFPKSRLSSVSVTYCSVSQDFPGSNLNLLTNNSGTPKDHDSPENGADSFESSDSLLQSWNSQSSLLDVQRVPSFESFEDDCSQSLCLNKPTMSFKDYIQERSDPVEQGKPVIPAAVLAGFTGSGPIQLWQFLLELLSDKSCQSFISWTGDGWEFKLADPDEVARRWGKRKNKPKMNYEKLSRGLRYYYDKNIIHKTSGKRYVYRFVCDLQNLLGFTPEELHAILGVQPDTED
# Outline: as §1
# SPDEF = biological target: T9, SPDEF (Homo sapiens, UniProt O95238 1-335)
# T9 sequence: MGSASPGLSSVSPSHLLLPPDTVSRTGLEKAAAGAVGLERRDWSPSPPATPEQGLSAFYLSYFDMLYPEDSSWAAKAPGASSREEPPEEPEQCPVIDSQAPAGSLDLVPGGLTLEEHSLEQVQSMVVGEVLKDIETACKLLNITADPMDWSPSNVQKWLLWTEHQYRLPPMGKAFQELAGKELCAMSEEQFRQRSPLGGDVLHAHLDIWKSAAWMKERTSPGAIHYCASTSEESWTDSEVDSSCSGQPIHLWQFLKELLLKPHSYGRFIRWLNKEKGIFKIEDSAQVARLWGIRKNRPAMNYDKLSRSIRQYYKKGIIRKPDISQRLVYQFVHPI
# Outline: as §1
# ETV6 = ETV6 (Homo sapiens, UniProt P41212 1-452)
# Outline: as §1
# ETV1, sequence (P50549 whole entry): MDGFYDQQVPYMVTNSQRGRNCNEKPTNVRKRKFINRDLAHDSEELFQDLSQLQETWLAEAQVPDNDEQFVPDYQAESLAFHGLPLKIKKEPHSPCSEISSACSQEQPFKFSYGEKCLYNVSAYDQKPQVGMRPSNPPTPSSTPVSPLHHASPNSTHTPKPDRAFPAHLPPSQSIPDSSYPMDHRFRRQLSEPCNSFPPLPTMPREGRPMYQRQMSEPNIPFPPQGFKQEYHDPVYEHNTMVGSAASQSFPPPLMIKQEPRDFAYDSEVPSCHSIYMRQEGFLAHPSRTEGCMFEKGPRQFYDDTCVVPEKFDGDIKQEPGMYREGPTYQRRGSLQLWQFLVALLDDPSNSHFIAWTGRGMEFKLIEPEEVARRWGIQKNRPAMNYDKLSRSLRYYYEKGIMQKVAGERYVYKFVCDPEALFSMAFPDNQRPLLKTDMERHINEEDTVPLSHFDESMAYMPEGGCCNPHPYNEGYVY
# ELF1, sequence (P32519 whole entry): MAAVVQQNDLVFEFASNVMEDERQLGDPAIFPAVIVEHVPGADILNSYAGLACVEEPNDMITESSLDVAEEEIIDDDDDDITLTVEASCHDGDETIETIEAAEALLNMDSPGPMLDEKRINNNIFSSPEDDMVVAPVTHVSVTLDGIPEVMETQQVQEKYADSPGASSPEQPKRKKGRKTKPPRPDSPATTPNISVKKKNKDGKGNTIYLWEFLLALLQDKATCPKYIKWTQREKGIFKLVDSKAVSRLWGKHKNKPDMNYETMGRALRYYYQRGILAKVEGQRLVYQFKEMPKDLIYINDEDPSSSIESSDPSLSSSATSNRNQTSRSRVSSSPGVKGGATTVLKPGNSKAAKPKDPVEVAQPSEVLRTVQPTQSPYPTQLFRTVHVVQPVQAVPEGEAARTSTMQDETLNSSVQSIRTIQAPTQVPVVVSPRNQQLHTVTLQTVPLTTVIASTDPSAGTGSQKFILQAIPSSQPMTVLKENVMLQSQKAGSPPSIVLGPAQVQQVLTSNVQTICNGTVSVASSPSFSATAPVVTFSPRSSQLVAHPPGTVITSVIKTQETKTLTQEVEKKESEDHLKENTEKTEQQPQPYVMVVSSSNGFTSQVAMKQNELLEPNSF
# ELF4, sequence (Q99607 whole entry): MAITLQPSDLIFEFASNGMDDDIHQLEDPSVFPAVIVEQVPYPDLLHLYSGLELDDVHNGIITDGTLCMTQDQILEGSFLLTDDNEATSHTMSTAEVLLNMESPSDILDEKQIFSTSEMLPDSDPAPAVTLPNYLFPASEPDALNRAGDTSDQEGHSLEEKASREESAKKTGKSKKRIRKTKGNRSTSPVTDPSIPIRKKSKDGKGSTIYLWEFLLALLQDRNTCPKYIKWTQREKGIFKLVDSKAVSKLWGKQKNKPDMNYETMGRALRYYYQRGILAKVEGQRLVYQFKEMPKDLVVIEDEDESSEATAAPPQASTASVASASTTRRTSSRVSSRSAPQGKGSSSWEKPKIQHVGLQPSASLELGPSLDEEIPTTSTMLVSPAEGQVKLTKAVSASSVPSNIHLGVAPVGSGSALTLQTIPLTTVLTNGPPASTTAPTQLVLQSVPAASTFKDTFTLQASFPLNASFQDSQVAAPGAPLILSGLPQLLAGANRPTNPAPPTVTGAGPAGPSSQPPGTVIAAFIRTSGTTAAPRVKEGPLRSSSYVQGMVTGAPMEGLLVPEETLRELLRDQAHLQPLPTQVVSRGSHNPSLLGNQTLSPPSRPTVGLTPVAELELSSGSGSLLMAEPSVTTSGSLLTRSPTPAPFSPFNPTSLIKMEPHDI
# ETV5, sequence (P41161 whole entry): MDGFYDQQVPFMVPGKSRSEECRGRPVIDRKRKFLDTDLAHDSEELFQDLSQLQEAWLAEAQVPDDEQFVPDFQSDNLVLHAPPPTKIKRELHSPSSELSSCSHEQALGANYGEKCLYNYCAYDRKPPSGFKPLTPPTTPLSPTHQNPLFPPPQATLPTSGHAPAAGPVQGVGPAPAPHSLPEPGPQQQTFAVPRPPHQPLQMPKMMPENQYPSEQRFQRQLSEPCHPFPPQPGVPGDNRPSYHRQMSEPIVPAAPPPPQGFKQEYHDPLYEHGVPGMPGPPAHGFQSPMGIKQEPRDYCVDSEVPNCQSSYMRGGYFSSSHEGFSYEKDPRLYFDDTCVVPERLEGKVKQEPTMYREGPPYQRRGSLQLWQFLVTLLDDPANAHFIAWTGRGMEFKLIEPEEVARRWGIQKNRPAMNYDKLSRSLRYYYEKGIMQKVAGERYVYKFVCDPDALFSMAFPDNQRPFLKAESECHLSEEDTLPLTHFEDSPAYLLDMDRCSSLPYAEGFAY
# ETV6, sequence (P41212 whole entry): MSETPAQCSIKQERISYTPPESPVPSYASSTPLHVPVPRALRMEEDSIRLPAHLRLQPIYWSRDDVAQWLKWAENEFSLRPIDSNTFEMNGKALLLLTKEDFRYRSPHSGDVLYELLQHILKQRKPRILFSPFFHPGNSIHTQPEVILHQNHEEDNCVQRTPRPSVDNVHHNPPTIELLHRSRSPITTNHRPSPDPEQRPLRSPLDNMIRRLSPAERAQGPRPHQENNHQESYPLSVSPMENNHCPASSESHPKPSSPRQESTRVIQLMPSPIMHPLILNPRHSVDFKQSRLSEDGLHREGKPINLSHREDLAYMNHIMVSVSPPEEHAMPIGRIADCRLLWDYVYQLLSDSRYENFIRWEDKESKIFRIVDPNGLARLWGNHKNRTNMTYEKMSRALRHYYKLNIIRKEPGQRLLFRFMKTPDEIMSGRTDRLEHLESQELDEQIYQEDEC
# SPIB, sequence (Q01892 whole entry): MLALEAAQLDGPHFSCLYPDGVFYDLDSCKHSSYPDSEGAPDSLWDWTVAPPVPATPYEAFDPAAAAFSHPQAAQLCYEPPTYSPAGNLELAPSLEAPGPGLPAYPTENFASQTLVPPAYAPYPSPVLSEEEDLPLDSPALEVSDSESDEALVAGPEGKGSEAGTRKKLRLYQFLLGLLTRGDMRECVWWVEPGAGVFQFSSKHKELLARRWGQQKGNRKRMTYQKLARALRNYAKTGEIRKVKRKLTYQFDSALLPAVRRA
sequence,measurement,setting,value
CTATCA,binding signal,FLI1,"1.1 fold enrichment (6-mer frequency, TF over GST control)"
same,binding signal,ELK1,"1.06 fold enrichment (6-mer frequency, TF over GST control)"
same,binding signal,GABPA,"1.1 fold enrichment (6-mer frequency, TF over GST control)"
same,binding signal,ELF1,"1.05 fold enrichment (6-mer frequency, TF over GST control)"
same,binding signal,SPI1,"1.01 fold enrichment (6-mer frequency, TF over GST control)"
same,binding signal,SPIB,"1.05 fold enrichment (6-mer frequency, TF over GST control)"
same,binding signal,ELK3,"1.11 fold enrichment (6-mer frequency, TF over GST control)"
same,binding signal,FEV,"1.02 fold enrichment (6-mer frequency, TF over GST control)"
same,binding signal,ETV5,"1.03 fold enrichment (6-mer frequency, TF over GST control)"
same,binding signal,ELF4,"1.15 fold enrichment (6-mer frequency, TF over GST control)"
same,binding signal,ETV1,"1 fold enrichment (6-mer frequency, TF over GST control)"
same,binding signal,ERF,"1.06 fold enrichment (6-mer frequency, TF over GST control)"
same,binding signal,ETV3L,"1.09 fold enrichment (6-mer frequency, TF over GST control)"
same,binding signal,ETS2,"1.04 fold enrichment (6-mer frequency, TF over GST control)"
same,binding signal,SPDEF,"1.07 fold enrichment (6-mer frequency, TF over GST control)"
same,binding signal,ETV6,"1.03 fold enrichment (6-mer frequency, TF over GST control)"
